Data on 57 molecules can be found in article PMC4336329 (PLoS ONE, 2015).

Each structure is given as a SMILES string. Out of some 310,000 compounds screened, about 14,000 (4.5%) showed an effect of 50% or more. Effects have a minus sign here. This is one part of a sample in which strong results are shown more often than they occur.
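Also: peak tail current of the secondary pulse compared with the same well before compound.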

The target in the test is human ether-à-go-go-related gene (hERG) potassium channel (human, UniProt Q12809). Nature of the test: primary screen, population patch clamp on CHO cells stably expressing hERG; higher = less effect of the substance.
human ether-à-go-go-related gene (hERG) potassium channel, sequence (Q12809 whole entry, looked up): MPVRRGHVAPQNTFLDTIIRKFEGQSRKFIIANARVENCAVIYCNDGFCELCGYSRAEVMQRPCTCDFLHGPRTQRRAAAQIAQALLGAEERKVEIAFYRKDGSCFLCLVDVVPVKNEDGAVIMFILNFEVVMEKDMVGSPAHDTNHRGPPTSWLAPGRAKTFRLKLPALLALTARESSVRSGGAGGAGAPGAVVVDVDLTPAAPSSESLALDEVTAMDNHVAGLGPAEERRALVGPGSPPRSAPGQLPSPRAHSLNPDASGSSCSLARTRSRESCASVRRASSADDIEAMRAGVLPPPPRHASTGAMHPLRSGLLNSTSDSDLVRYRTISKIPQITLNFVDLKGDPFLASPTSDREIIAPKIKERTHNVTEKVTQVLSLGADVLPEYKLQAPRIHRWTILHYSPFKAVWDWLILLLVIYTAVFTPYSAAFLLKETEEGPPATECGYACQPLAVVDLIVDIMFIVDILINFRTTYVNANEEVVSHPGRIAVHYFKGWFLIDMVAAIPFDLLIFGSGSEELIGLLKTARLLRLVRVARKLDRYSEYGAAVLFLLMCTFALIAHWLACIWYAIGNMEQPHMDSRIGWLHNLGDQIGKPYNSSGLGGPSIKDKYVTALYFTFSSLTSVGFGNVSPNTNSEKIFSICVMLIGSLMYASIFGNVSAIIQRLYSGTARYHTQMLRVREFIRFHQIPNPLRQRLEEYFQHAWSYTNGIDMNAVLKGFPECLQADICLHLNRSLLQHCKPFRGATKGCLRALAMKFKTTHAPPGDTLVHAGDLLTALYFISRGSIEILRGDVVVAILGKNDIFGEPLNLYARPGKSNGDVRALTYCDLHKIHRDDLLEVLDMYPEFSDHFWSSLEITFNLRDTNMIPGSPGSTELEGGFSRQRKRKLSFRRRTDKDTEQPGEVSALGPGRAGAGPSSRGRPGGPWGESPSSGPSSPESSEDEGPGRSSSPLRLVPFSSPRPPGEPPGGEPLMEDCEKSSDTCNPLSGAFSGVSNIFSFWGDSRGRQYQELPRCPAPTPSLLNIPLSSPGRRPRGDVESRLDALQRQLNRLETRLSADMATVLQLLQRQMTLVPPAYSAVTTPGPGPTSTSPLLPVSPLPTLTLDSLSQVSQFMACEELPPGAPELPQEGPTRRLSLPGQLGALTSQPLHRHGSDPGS
Turning to `C=CCN(C(=O)CNC(=O)c1ccco1)C(C(=O)NC1CCCCC1)c1ccccc1` (stereo not drawn), the “hERG current change (%, negative = inhibition) at 10uM” value came to 1.1%.
As to `Cc1cnnn1-c1ccc([N+](=O)[O-])cc1`, the “hERG current change (%, negative = inhibition) at 10uM” value amounted to 23.5%.
Consider `COc1ccc(CC(=O)NCc2nnc(SCC(=O)Nc3nccs3)n2C)cc1`, for which the “hERG current change (%, negative = inhibition) at 10uM” value is reported as 17.3%.
With `CCOC(=O)C1(CCc2ccccc2)CCN(C(=O)C2CCCO2)CC1` (stereo not drawn), the “hERG current change (%, negative = inhibition) at 10uM” value amounted to -13%.
Under `Cc1cc(C(=O)C(=O)N(C)C)c(C)n1-c1ccc([N+](=O)[O-])cc1` stands -25.7%; under `O=c1c2cc(NC(=S)NC3CCN(Cc4ccccc4)CC3)ccc2nc2n1CCCCC2`, -10.4%.
Regarding `CCCCN=Cc1c(C)[nH]n(-c2ccccc2)c1=S`, the “hERG current change (%, negative = inhibition) at 10uM” value was -4.64%.
For `O=C(NCc1cccc(Cl)c1)C1CCC(=O)N(CCN2CCOCC2)C1` (stereo not drawn), the “hERG current change (%, negative = inhibition) at 10uM” value amounted to 20.5%.
For `N#C/C(=C\c1c(F)cccc1Cl)S(=O)(=O)c1ccccn1`, the “hERG current change (%, negative = inhibition) at 10uM” value was 3.15%.
For the molecule `O=C1NC(=Nc2ccccc2)/C(=C/c2ccco2)S1`, the “hERG current change (%, negative = inhibition) at 10uM” value is listed as 12.4%.
Regarding `O=C(O)CCS(=O)(=O)c1ccc(-c2ccccc2)cc1`, the “hERG current change (%, negative = inhibition) at 10uM” value was determined as 19.3%.
Under `Cc1ccc(S(=O)(=O)N2CCCC(C)C2)cc1` (stereo not drawn) stands 12.9%; under `COc1cc(OC)c(C(=O)Nc2cccc(C(C)=O)c2)cc1OC`, -9.08%.
For the molecule `Cc1nnc(NC(=O)CSc2ccc(-c3ccccn3)nn2)s1`, the “hERG current change (%, negative = inhibition) at 10uM” value is recorded as 12.1%.
Regarding `COc1ccccc1NC(=O)CSc1nc2ccccc2c(=O)n1CCNC(C)=O`, the “hERG current change (%, negative = inhibition) at 10uM” value is -62.2%.
Take `CCOC(=O)C1=C2SCCN2C(=O)C(C#N)C1(C)C` (stereo not drawn): the “hERG current change (%, negative = inhibition) at 10uM” value is 7.34%.
Take `COc1ccc(NC(=O)c2cn(CCC#N)nc2-c2ccc([N+](=O)[O-])cc2)cc1`: the “hERG current change (%, negative = inhibition) at 10uM” value was 2.58%.
Under `CCCSc1nc2c(c(=O)n(C)c(=O)n2C)n1Cc1ccc(C)cc1` stands -3.8%.
With `Cc1ccc2oc(=O)c3cnn(CC(=O)NCCc4ccsc4)c3c2c1`, the “hERG current change (%, negative = inhibition) at 10uM” value is recorded as -12.2%.
With `CC(=O)C1=C(C)Nc2ncnn2C1c1ccc(Cl)cc1Cl` (stereo not drawn), the “hERG current change (%, negative = inhibition) at 10uM” value was 2.23%.
`CCCCN(C)Cc1c(C(=O)N2CCc3ccccc3C2)nc2ccc(Cl)cn12`: the “hERG current change (%, negative = inhibition) at 10uM” value is listed as -50.1%.
Under `COc1ccccc1N1CCN(C(=O)CCc2ccccc2)CC1` stands -11.4%.
Under `Nc1cc(C(=O)O)c(Oc2ccc(Cl)cc2Cl)cc1C(=O)O` stands 7.83%.
For the molecule `CCCCCc1nc2c(c(=O)c3ccccc3n2C)c(=O)n1C1CCCCCC1`, the “hERG current change (%, negative = inhibition) at 10uM” value is on record as 1.32%.
Under `O=C(c1cccc(NS(=O)(=O)c2ccc(F)c(F)c2)c1)N1CCN(Cc2ccccc2)CC1` stands -26.8%.
Under `COCCCn1c(SCC(=O)Nc2ccc(C(=O)OC)cc2)nc2ccccc2c1=O` stands -25.6%; under `CSCCC(NC(=O)c1cc(S(=O)(=O)N2CCOCC2)ccc1F)c1nc2ccccc2[nH]1` (stereo not drawn), -5.27%.
To `CCc1ccc(NC(=O)C(=O)N/N=C(\C)CC(=O)Nc2ccccn2)cc1` belongs -8.33%; to `COc1ccc(CN2CCCC(C(=O)c3cccc(OC(C)C)c3)C2)cc1Cn1cccn1` (stereo not drawn), -69.9%.
Take `COc1ccc(NC(=O)NCCCN2CCC(Cc3ccccc3)CC2)cc1`: the “hERG current change (%, negative = inhibition) at 10uM” value is listed as -77.5%.
To `CCOc1ccc(S(=O)(=O)N(CC(=O)NCc2cccnc2)c2ccc(C)cc2)cc1` belongs -66.9%.
Consider `O=C(CCN1C(=O)c2ccccc2C1=O)Nc1ccc(F)cc1`, for which the “hERG current change (%, negative = inhibition) at 10uM” value is -6%.
Regarding `COc1ccc(OC)c2[nH]c(C(=O)N3CCC(C(=O)O)CC3)cc12`, the “hERG current change (%, negative = inhibition) at 10uM” value came out at 24.6%.
Under `COCCCNC(=O)Cn1c(=O)n(Cc2ccccc2Cl)c(=O)c2cc(OC)c(OC)cc21` stands 9.48%; under `Nc1cc(=O)nc(SCC(=O)Nc2cccc3ccccc23)n1CCc1ccccc1`, -7.07%; under `O=C(CCN1C(=O)C2C3CCC(C3)C2C1=O)OCC(=O)c1ccccc1` (stereo not drawn), 9.98%.
For `O=C(NCCCN1CCCC1)c1ccc(CS(=O)(=O)c2ccc(Cl)cc2)o1`, the “hERG current change (%, negative = inhibition) at 10uM” value is -6.15%.
To `C[C@@H](CN1CCC(Cc2ccccc2)CC1)[C@@H](O)c1ccc(O)cc1.Cl` belongs -71.3%; to `O=C(CN1CCCCC1)Nc1ccc(NC(=O)c2ccc(Cl)cc2)cc1Cl`, 13.7%; to `Cc1ccc(-n2[nH]c(C)c(C=Nc3ccc(S(=O)(=O)Nc4nccs4)cc3)c2=O)c(C)c1`, -35%.
For `Fc1cccc(NCc2ccoc2)c1`, the “hERG current change (%, negative = inhibition) at 10uM” value is on record as -7.89%.
`Cc1cc(C2(c3ccc(O)c(C)c3)C(=O)N(C)c3ccc(Br)cc32)ccc1O`: the “hERG current change (%, negative = inhibition) at 10uM” value was -2.28%.
Under `CCOc1ccc2nc(NCCNC(=O)C3CC3)c(C)cc2c1` stands -63.7%; under `CCOCCCN1C(=O)C2C(C(=O)Nc3ccc(OCC)cc3)C3C=CC2(O3)C1C(=O)NC1CCCCC1` (stereo not drawn), -72.8%.
With `Cc1ccc(CCN2CC(C(=O)NCCCN3CCN(C)CC3)CC2=O)cc1` (stereo not drawn), the “hERG current change (%, negative = inhibition) at 10uM” value is reported as -8.81%.
To `CCOc1ccc(NC(=O)c2ccc3[nH]c(=O)c(=O)[nH]c3c2)cc1` belongs 16.8%; to `COc1ccc(NC(=O)N2CCc3ccccc3C2)cc1OC`, 11.3%.
To `COc1ccc(CC(=O)N2CCN=C2SCc2ccc([N+](=O)[O-])cc2)cc1` belongs -52.2%.
`Clc1ccc(CN2CCc3c([nH]c4ccccc34)C2)cc1Cl`: the “hERG current change (%, negative = inhibition) at 10uM” value amounted to -28.2%.
On to `CC(C)OP(=O)(OC(C)C)C(NC(=O)c1ccccc1)C(N)=O` (stereo not drawn), for which the “hERG current change (%, negative = inhibition) at 10uM” value is given as -3.65%.
On to `CCC(NC(=O)NCCCn1ccnc1)(C(F)(F)F)C(F)(F)F`, for which the “hERG current change (%, negative = inhibition) at 10uM” value is listed as 8.18%.
With `O=[N+]([O-])c1ccc(N/N=C2/CCCCC2c2ccccn2)c([N+](=O)[O-])c1` (stereo not drawn), the “hERG current change (%, negative = inhibition) at 10uM” value is given as -56.3%.
To `CCOC(=O)CCc1c(C(=O)OCC)[nH]c(CC)c1C(=O)OCc1ccccc1` belongs -17.2%.
Under `O=C(Nc1ccc(OC(F)F)cc1)Nc1cccc(C(F)(F)F)c1` stands 6.56%; under `CC(OC(=O)c1cccs1)C(=O)NC1CC1` (stereo not drawn), -5.98%.
For `Cc1c(NC(=O)C(C)OC(=O)CC2CC3CCC2C3)c(=O)n(-c2ccccc2)n1C` (stereo not drawn), the “hERG current change (%, negative = inhibition) at 10uM” value worked out at -9.36%.
To `O=C(CN1CCN(Cc2ccc(Cl)cc2)C1=O)NCCN1CCCC1` belongs 1.66%.
